Inhibition data for 3 compounds are collected here from ChEMBL document CHEMBL4513154, “CO-ADD screening of Jain University (India) compounds”.

One assay deals with Klebsiella pneumoniae. As to conditions: Concentration 32 ug.mL-1; ASSAY_TEST Inhibition of Bacterial Growth; detection method Absorption (OD600); MEDIA CAMHB; plate type 384well; NBS; CORNING #3640; time 18 hr.
The test system of the next assay is Candida albicans. As to conditions: 32 ug/mL.
The next assay deals with Cryptococcus neoformans. As to conditions: Concentration 32 ug.mL-1; ASSAY_TEST Inhibition of Fungal Growth; detection method Resazurin; Absorption (OD600-OD570); plate type 384well; NBS; CORNING #3640. A general note: Resazurin is reduced to fluorescent resorufin, in cell work by metabolically active cells.

Measured potencies and affinities stand elsewhere.

For `Clc1ccc(Cn2c(-c3cscn3)nc3c(Cl)cccc32)cn1`, the figures for the Inhibition in the assay with Klebsiella pneumoniae, in the assay on Candida albicans and in the assay with Cryptococcus neoformans were 14.39%, 1.41% and -19.98%, respectively.

On to `Clc1ccc2c(c1)nc(-c1cscn1)n2Cc1ccc(Cl)nc1`, for which the figures for the Inhibition in the assay with Klebsiella pneumoniae, with Candida albicans and in the assay on Cryptococcus neoformans were -1.17%, 2.99% and -29.64%, respectively.

For `Clc1ccc(Cn2c(-c3cscn3)nc3ccccc32)cn1`, the Inhibition (in general, the drop in the measured response relative to a control, in per cent) in the assay with Klebsiella pneumoniae was 12.39%; in the assay with Candida albicans, 0.69%; with Cryptococcus neoformans, -39.39%.
